# Screens: PubChem BioAssay, National Center for Advancing Translational Sciences (NCATS)
# In the library only some 5.5% were active in any assay of this set; here they are far more common.
# RORg inh: blocks mouse ROR gamma transcriptional activity; 5.4% of 310,000 active; Drosophila S2 Gal4-RORgamma UAS-luciferase reporter, 20 h; AID 2551; Potency, µM (titrated, usually from 53.6 µM), hits mostly inhibitors; P51450; note: nearly all actives have a fitted effect of over 60% in size
# Target sequence (P51450 whole entry, looked up, the tested form may be a part): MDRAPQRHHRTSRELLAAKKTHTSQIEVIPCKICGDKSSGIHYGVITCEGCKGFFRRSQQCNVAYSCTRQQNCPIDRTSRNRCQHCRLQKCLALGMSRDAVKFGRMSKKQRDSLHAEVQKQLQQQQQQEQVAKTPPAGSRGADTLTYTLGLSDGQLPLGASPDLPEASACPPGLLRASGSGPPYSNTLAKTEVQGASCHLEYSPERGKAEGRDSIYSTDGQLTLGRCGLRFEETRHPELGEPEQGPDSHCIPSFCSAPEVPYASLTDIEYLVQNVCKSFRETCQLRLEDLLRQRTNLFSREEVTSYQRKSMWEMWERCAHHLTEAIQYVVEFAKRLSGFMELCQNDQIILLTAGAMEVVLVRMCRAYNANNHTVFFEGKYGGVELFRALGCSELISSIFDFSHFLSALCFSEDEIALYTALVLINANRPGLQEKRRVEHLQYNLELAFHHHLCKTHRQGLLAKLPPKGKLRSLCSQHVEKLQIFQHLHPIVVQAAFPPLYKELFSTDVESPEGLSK
#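 Drosophila Schneider cells stably carrying a metallothionein-driven Gal4 DBD–ROR gamma fusion and a UAS-Photinus luciferase reporter were exposed to compound for 1 hr, then induced with copper sulfate (700 uM final) for 20 hr at ambient temperature before luminescence reading.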
# VP16 counter: inhibits Gal4-VP16 luciferase reporter, ROR gamma counter-screen. 3.5% of 310,000 active. Drosophila S2 Gal4-VP16 UAS-luciferase, luminescence, 20 h. Potency, µM (top dose mostly 53.6 µM), usual class: inhibitors;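 note: Gal4-VP16 expression switched on by copper sulfate through the metallothionein promoter; nearly all actives have a fitted effect of over 50% in size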
# Six1-Eya2 blk: Six1/Eya2 interaction inhibition | Q15475+O00167 | AlphaScreen GST-Six1/His-Eya2 binding, biochemical; active compounds read low | activity change, % (test concentration not listed) | 0.56% of 360,000 active; in the data active = activity change below about -65%; inconclusive = mostly about -30% to -63%
#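 AlphaScreen luminescence read after one hour at 37 °C in darkness. Pin-transferred compounds met GST-Six1 and His-Eya2 protein (5X stock 250 nM/500 nM) plus glutathione donor and Ni-chelate acceptor beads (5X, 50 ug/mL).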
# CtBP-E1A blk: CtBP/E1A binding inhibition | activity change, % (no concentration beside the values) | AID 651724 | AlphaScreen GST-E1A/His-CtBP binding, 1536-well; active compounds read low | 0.49% of 340,000 active; in the data active = activity change below about -65%; inconclusive = mostly about -30% to -63%
#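 Protein mix (5X: 125 nM each GST-E1A, His-CtBP) was incubated with pinned compound 2 h at 37 deg C in dark, in 50 mM Tris pH 8.0 buffer with 300 mM NaCl. Glutathione donor and nickel acceptor beads followed; AlphaScreen signal read after 1 h.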
# CBFb-RUNX1 inh: inhibitors of human CBF-beta and RUNX1 interaction; Potency, µM (titrated, usually from 59.8 µM), hits mostly inhibitors; 230,000 tested, under 10 active; AlphaScreen CBFb-His/RUNX1-biotin binding, biochemical; Q01196+Q13951
#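 Read-out: AlphaScreen. Format: His-CBF-beta with biotinylated RUNX1 (30 nM each) preincubated 20 min, compound 15 min, Ni-chelate plus streptavidin beads 90 min; room temperature throughout.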
# MBNL1-CUG inh: inhibitors of human MBNL1 binding to CUG repeat RNA. TR-FRET MBNL1-His/biotin-(CUG)12 binding, 665/545 ratio. Potency, µM (top dose mostly 57.5 µM), most hits filed as inhibitors. Q9NR56. 0.036% of 280,000 active. AID 2675; active = well fitted inhibition curve with a large enough effect in the signal ratio, with a control signal flat, not every such curve was filed as active; inconclusive = small, poorly fitted or top-dose-only effect, or effect the other way, or a change in a side signal; inactive = no such curve, though single readings can be large or run the other way; the % refers to the signal ratio
#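 TR-FRET between His-tagged MBNL1 and biotin-(CUG)12 RNA, detected with Tb anti-His antibody (0.055 ng/ul) and streptavidin-XL665 (5 nM), 60 min at room temperature. Compounds titrated 92 nM to 58 uM; 665/545 nm ratio normalized to buffer and complex controls.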
# Numbers stand for hits; i = inactive; ? = inconclusive; nt = no result given; ! = a repeat was not active; [ ] = remark or other dose. Unless noted, calls come from the whole dose curve; as a rule, active = well fitted curve in the direction sought with a large enough effect; inconclusive = small, poorly fitted or top-dose-only effect, or another doubt; inactive = no such curve, though single readings can be large; an effect the other way counts as inactive or inconclusive.
SMILES,RORg inh,VP16 counter,Six1-Eya2 blk,CtBP-E1A blk,CBFb-RUNX1 inh,MBNL1-CUG inh
CC1(C(=O)Nc2cccc(Oc3ccccc3)c2)CCN1C1Cc2ccccc2C1 (stereo unspecified),nt,nt,i,i,nt,nt
Cc1cc(NC(=O)Cc2ccccc2)c2ccccc2n1,?,3.16µM,i,i,i,i
O=C(N/N=C1\CC2CC=CC12)c1ccc(COc2ccccc2)cc1 (stereo unspecified),5µM,5µM,i,nt,i,i
Cc1c(Cl)cccc1NC(=S)N1CCCN(Cc2ccccc2F)C1,13µM,?,i,i,i,i
CC(C)c1ccc(NC(=O)C2(C)Cc3c(-c4ccc5c(c4)OCO5)ccnc3O2)cc1 (stereo unspecified),nt,nt,i,i,nt,nt
COc1cc(COc2cc(N)c(Cl)cc2C(=O)CCC2CCN(CCNS(C)(=O)=O)CC2)cc(OC)c1,16µM,16µM,nt,nt,i,nt
Cc1ccc(-n2c(-c3cnccn3)n[nH]c2=S)cc1,?,i,i,i,i,i
CCOC(=O)C1=NS(=O)(=O)NC(C)=C1,nt,nt,i,i,nt,nt
O=C(NC(=S)Nc1ccc(S(=O)(=O)N2CCCCC2)cc1)c1ccccc1,8.9µM,?,i,i,i,i
Cn1c(=O)[nH]c(=O)c2c1nc([N+](=O)[O-])n2Cc1ccccc1,4µM,5.6µM,i,i,i,nt
N/C(=N\OC(=O)c1ccc2ccccc2c1)c1ccncc1,i,i,i,i,i,?
Cc1ccc(C(=O)N/N=C\C2CC=CCC2)cc1[N+](=O)[O-] (stereo unspecified),i,?,i,i,nt,?
Cc1nc(CS(=O)(=O)c2ccc(Cl)cc2)cc(N2CCOCC2)n1,i,i,i,i,i,i
CCN(CC)c1cccc(OC(=O)c2cccnc2Cl)c1,i,i,i,i,nt,i
O=C(CSc1ccc2nnc(CCNC(=O)c3ccccc3)n2n1)Nc1ccc(F)cc1F,i,i,i,i,nt,i
Clc1ccc(Cn2c(CN3CCCC3)nc3ccccc32)cc1,2µM!,7.1µM,nt,nt,i,i
CCc1nc(N2CCN(C(=S)NCCCOC)CC2)c2c3c(sc2n1)CCCC3,14µM,?,i,i,nt,i
O=C(Nc1ccc(Br)cc1)c1cccc(-n2cnnn2)c1,?,i,i,i,nt,i
COc1ccc(OC)c(S(=O)(=O)NCC(c2ccco2)N2CCc3ccccc32)c1 (stereo unspecified),nt,nt,i,?,nt,nt
O=C1c2cccc3c([N+](=O)[O-])ccc(c23)C(=O)N1O,?,13µM,i,nt,nt,?
CC(=O)Nc1ccccc1/C=C/c1ccc2c(C)ccc(O)c2n1,8.91µM,28.2µM,i,i,i,i
COc1ccc(-n2c(-c3ccc(Cl)cc3)c[nH]c2=S)cc1,0.45µM,2.8µM,i,i,nt,i
O=C(CN1CCN(Cc2ccccc2)CC1)Nc1ccc([N+](=O)[O-])cc1C(=O)Nc1ccccc1F,i,?,i,nt,i,nt
Cc1ccc(C)c(C(=O)COc2ccccc2[N+](=O)[O-])c1,i,13µM,i,i,i,i
COc1ccccc1-c1nc(NCc2ccccc2)c2ccccc2n1,35µM,?,nt,nt,nt,nt
SMILES,RORg inh,VP16 counter,Six1-Eya2 blk,CtBP-E1A blk,CBFb-RUNX1 inh,MBNL1-CUG inh
O/C(=C\c1nc2ccccc2nc1/C=C(\O)c1ccccc1)c1ccccc1,10µM,i[10 µM],i,i,i,?
COc1ccc(CNc2ccnc(-c3cccnc3)n2)c(OC)c1,?,i,nt,nt,nt,nt
COc1ccc(C(=O)NC(=S)N(C)C2CCCCC2)cc1,2µM,4µM,i,i,nt,i
CCN(CC)C(=O)CSc1n[nH]c(=O)n1CCc1ccccc1,i,i,i,i,nt,i
C/C(=N\NC(=S)NC1CCCCC1)c1c(F)cccc1F,0.631µM,2.82µM,i,i,?,nt
CSc1ccccc1NC(=O)CN1CCN(Cc2ccccc2)CC1,i,i,nt,nt,i,i
